# Measured values published in PMC7862700, “An all-to-all approach to the identification of sequence-specific readers for epigenetic DNA modifications on cytosine”.
# Assays:
# Experiment in all cases: DAPPL (digital affinity profiling via proximity ligation, sequencing); 10 mM Tris-HCl pH 7.5, 50 mM NaCl, 1 mM DTT, 4% glycerol, room temperature, 30 min; GST-TFs on glutathione beads, 16-mer random dsDNA library, 0.1% formaldehyde crosslink after washing; high values mean tight binding
# FEV = target: T1, FEV (Homo sapiens, UniProt Q99581 1-238); settings: protein: recombinant; tags: N-terminal GST; dsDNA, one strand shown
# T1 sequence: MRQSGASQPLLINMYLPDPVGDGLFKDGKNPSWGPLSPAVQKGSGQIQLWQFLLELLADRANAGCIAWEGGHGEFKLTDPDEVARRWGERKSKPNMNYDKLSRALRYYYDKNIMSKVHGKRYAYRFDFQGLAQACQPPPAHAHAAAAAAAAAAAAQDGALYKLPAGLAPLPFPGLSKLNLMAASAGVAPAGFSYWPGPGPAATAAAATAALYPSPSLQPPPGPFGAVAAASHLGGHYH
# Outline: (§1)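 Beads coated with glutathione captured GST-fused human transcription factors that had been expressed in yeast, and the factors were then given DNA barcodes and pooled with a tag-only sample. The pools were incubated with 200 nmole of a random double-stranded 16-mer DNA library in Tris/NaCl/DTT/glycerol buffer for 30 min at room temperature, washed, crosslinked with 0.1% formaldehyde and proximity-ligated with BsaI/T4 ligase at 37 °C for 1 h. PCR amplification and Illumina NextSeq500 sequencing came last. Binding signal is each hexamer's read frequency for a factor divided by its frequency for the tag-only sample.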
# ETV5 = ETV5 (Homo sapiens, UniProt P41161 1-510); settings: protein: recombinant; tags: N-terminal GST; dsDNA, one strand shown
# Outline: as §1
# HSF1 = HSF1 (Homo sapiens, UniProt Q00613 1-529); settings: protein: recombinant; tags: N-terminal GST; chain copies: 3; dsDNA, one strand shown
# Outline: as §1
# SPIC = target: T2, SPIC (Homo sapiens, UniProt Q8N5J4 1-248); settings: protein: recombinant; tags: N-terminal GST; dsDNA, one strand shown
# T2 sequence: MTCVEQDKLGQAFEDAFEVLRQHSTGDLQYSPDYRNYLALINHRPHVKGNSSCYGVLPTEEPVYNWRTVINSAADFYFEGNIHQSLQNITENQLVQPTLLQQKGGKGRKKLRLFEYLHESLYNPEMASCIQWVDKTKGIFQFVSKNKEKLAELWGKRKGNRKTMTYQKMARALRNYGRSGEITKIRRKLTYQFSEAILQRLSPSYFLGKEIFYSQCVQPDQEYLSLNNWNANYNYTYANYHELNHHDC
# Outline: as §1
# ELF4 = ELF4 (Homo sapiens, UniProt Q99607 1-663); settings: protein: recombinant; tags: N-terminal GST; dsDNA, one strand shown
# Outline: as §1
# ELK4 = target: T3, ELK4 (Homo sapiens, UniProt P28324-2 1-405); settings: protein: recombinant; tags: N-terminal GST; dsDNA, one strand shown
# T3 sequence: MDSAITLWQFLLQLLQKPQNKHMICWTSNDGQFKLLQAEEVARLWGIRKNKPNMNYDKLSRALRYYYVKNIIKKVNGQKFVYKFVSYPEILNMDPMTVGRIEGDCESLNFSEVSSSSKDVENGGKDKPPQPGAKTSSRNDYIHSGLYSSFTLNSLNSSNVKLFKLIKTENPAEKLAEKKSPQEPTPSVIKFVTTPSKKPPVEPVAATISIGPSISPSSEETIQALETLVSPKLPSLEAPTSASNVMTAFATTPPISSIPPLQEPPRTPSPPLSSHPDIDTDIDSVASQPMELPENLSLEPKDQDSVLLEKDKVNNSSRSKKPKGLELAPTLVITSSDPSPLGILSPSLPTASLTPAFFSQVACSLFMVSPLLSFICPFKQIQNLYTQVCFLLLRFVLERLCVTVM
# Outline: as §1
# ETV2 = target: T4, ETV2 (Homo sapiens, UniProt O00321 1-342); settings: protein: recombinant; tags: N-terminal GST; dsDNA, one strand shown
# T4 sequence: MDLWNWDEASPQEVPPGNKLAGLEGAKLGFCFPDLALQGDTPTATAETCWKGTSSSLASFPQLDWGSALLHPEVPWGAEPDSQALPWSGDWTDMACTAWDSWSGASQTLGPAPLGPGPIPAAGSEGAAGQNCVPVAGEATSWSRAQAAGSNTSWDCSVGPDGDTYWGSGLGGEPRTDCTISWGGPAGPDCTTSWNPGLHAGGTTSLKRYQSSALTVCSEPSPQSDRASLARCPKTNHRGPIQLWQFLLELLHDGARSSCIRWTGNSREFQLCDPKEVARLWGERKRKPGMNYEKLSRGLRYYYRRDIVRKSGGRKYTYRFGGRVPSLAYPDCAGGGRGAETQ
# Outline: as §1
# ELF3 = target: T5, ELF3 (Homo sapiens, UniProt P78545 1-371); settings: protein: recombinant; tags: N-terminal GST; dsDNA, one strand shown
# T5 sequence: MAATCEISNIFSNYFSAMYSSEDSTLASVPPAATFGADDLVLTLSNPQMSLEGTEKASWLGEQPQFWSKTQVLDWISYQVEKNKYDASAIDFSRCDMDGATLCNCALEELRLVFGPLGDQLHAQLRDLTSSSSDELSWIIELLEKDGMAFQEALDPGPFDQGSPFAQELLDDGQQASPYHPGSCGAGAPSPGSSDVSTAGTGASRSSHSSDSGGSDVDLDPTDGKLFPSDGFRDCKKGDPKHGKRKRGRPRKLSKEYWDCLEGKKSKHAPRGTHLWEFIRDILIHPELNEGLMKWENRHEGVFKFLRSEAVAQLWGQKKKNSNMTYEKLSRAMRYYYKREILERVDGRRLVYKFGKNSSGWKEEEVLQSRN
# Outline: as §1
# CRX = CRX (Homo sapiens, UniProt O43186 1-299); settings: protein: recombinant; tags: N-terminal GST; dsDNA, one strand shown
# Outline: as §1
# ETV1 = ETV1 (Homo sapiens, UniProt P50549 1-477); settings: protein: recombinant; tags: N-terminal GST; dsDNA, one strand shown
# Outline: as §1
# ERF = target: T6, ERF (Homo sapiens, UniProt P50548 1-548); settings: protein: recombinant; tags: N-terminal GST; dsDNA, one strand shown
# T6 sequence: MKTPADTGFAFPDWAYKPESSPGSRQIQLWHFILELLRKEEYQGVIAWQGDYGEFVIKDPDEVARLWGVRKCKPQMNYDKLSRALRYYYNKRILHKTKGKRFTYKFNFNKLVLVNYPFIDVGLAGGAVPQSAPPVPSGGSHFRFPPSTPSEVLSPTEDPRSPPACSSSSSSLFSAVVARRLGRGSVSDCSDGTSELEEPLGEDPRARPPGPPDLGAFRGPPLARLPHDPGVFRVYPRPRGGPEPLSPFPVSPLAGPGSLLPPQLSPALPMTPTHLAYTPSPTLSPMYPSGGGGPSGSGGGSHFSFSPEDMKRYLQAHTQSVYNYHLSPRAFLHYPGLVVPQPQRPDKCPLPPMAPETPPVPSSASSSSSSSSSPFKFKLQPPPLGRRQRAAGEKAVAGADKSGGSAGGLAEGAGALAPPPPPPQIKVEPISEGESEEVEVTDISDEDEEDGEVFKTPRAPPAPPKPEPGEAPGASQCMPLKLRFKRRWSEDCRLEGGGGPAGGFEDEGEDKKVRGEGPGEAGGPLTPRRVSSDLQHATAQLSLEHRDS
# Outline: as §1
# ETV3L = target: T7, ETV3L (Homo sapiens, UniProt Q6ZN32 1-361); settings: protein: recombinant; tags: N-terminal GST; dsDNA, one strand shown
# T7 sequence: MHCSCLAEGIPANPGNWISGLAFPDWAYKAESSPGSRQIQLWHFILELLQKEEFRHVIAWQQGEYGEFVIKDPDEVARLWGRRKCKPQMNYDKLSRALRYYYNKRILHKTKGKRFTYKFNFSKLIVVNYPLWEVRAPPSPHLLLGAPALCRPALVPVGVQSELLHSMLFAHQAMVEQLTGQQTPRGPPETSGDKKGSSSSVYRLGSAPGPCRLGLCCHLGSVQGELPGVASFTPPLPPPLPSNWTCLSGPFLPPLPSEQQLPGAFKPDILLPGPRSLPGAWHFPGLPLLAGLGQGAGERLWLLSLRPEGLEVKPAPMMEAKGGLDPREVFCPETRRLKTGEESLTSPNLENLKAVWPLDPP
# Outline: as §1
# ETS2 = target: T8, ETS2 (Homo sapiens, UniProt P15036 1-469); settings: protein: recombinant; tags: N-terminal GST; dsDNA, one strand shown
# T8 sequence: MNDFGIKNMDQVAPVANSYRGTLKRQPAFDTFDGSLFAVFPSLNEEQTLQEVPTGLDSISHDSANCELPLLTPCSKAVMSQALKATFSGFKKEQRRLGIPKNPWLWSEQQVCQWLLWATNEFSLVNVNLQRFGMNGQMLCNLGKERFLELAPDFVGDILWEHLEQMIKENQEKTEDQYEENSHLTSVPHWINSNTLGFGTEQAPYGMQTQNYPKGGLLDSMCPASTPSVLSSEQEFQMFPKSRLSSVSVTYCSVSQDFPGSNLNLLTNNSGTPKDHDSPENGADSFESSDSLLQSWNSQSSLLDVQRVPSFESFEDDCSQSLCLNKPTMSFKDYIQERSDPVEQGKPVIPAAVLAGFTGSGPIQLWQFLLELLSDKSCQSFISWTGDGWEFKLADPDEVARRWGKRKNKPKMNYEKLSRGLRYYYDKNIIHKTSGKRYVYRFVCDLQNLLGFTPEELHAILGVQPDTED
# Outline: as §1
# SPDEF = target: T9, SPDEF (Homo sapiens, UniProt O95238 1-335); settings: protein: recombinant; tags: N-terminal GST; dsDNA, one strand shown
# T9 sequence: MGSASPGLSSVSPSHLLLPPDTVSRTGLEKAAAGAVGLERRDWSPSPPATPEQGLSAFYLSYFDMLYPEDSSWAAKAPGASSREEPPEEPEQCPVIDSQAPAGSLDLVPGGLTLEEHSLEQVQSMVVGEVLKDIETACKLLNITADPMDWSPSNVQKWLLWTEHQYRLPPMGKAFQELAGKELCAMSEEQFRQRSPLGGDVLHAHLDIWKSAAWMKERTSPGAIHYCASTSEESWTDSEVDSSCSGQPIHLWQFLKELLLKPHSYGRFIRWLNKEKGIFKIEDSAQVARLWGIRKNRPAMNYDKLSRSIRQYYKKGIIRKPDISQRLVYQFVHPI
# Outline: as §1
# ETV7 = target: T10, ETV7 (Homo sapiens, UniProt Q9Y603 1-341); settings: protein: recombinant; tags: N-terminal GST; dsDNA, one strand shown
# T10 sequence: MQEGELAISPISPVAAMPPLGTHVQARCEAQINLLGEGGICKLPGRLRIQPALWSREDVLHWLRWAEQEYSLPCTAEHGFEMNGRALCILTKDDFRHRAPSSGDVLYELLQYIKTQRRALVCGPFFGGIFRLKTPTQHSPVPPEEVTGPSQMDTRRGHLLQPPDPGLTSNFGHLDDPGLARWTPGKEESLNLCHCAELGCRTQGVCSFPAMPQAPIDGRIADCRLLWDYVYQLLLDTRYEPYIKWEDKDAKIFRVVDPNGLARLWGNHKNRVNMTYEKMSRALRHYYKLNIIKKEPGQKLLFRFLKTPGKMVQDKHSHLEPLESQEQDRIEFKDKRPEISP
# Outline: as §1
# ELF5 = target: T11, ELF5 (Homo sapiens, UniProt Q9UKW6-2 1-255); settings: protein: recombinant; tags: N-terminal GST; dsDNA, one strand shown
# T11 sequence: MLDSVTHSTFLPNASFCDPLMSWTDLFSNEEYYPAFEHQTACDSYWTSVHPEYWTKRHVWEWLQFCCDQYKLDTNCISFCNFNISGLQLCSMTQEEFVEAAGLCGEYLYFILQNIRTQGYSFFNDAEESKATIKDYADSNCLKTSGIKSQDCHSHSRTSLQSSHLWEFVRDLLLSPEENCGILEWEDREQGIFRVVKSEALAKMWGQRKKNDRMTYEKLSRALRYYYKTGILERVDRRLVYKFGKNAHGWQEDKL
# Outline: as §1
# ETV3 = target: T12, ETV3 (Homo sapiens, UniProt P41162-2 1-143); settings: protein: recombinant; tags: N-terminal GST; dsDNA, one strand shown
# T12 sequence: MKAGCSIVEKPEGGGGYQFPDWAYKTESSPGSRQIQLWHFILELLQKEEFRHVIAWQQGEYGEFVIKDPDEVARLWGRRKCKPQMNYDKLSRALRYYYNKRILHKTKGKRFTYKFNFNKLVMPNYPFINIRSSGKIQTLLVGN
# Outline: as §1
# ETV6 = ETV6 (Homo sapiens, UniProt P41212 1-452); settings: protein: recombinant; tags: N-terminal GST; dsDNA, one strand shown
# Outline: as §1
# HSF1, sequence (Q00613 whole entry): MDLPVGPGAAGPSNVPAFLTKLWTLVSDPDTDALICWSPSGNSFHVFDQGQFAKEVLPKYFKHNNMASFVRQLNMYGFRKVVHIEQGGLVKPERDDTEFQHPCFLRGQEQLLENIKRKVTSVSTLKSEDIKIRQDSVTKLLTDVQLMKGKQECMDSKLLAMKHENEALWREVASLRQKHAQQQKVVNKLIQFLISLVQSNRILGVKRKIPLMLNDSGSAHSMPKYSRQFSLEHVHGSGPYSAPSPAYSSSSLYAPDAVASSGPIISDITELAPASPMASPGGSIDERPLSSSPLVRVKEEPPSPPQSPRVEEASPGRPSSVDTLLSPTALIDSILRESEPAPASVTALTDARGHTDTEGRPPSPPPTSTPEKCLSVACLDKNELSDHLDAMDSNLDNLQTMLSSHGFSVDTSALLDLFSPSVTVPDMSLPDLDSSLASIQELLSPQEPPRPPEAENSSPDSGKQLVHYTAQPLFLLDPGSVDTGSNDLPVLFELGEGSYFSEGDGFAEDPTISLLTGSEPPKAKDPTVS
# CRX, sequence (O43186 whole entry): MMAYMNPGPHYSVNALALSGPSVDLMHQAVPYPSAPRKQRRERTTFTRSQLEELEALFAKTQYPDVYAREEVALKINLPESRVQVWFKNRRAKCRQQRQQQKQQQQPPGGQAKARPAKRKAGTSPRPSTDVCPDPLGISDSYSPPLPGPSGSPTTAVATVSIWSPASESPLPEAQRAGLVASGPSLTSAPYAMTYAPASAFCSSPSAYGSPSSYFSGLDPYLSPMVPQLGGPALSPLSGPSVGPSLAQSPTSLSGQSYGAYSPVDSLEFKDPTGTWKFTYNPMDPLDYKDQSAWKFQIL
# ELF4, sequence (Q99607 whole entry): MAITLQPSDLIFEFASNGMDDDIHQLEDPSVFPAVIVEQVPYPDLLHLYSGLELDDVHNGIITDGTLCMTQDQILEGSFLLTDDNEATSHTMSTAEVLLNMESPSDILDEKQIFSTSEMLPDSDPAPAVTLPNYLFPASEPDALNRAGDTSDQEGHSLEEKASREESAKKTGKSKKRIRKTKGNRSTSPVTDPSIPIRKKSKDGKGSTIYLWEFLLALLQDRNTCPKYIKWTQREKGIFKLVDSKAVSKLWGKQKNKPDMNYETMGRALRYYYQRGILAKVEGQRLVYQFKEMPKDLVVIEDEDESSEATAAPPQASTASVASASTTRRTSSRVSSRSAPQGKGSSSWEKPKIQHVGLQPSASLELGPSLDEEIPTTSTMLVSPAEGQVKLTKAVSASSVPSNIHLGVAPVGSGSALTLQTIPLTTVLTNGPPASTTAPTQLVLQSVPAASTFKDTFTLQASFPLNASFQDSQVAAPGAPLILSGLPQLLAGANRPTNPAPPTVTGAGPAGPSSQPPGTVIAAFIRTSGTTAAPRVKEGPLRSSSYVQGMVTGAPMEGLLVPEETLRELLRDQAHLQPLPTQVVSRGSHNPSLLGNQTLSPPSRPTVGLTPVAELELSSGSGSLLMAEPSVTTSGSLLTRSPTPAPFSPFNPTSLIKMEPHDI
# ETV5, sequence (P41161 whole entry): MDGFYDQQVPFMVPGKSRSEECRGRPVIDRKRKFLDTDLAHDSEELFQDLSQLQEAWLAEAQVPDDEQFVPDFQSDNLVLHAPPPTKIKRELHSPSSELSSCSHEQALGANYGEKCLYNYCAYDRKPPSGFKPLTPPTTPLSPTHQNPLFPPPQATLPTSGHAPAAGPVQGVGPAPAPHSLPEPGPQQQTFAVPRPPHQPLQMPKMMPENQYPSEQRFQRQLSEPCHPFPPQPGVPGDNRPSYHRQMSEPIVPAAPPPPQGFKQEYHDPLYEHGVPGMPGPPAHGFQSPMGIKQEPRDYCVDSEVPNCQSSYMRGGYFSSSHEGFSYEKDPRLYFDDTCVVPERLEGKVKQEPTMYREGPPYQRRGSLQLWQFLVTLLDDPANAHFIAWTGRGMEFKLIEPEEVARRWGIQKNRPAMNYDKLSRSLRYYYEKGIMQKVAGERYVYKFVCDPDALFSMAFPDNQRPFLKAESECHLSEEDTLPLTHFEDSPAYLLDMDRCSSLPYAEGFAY
# ETV1, sequence (P50549 whole entry): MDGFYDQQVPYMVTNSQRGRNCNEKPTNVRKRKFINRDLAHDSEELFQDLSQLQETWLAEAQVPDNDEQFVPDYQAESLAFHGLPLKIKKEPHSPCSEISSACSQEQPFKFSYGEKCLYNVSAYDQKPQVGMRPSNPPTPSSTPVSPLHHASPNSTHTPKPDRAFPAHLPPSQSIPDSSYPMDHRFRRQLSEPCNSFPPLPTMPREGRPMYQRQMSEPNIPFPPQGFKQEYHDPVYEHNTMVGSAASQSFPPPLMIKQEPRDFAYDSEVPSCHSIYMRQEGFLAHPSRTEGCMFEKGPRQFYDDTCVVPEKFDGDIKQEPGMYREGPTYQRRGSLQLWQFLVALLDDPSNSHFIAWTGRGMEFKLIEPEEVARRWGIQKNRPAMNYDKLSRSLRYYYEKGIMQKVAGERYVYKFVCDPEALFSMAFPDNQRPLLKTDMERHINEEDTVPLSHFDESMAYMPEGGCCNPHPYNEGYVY
# ETV6, sequence (P41212 whole entry): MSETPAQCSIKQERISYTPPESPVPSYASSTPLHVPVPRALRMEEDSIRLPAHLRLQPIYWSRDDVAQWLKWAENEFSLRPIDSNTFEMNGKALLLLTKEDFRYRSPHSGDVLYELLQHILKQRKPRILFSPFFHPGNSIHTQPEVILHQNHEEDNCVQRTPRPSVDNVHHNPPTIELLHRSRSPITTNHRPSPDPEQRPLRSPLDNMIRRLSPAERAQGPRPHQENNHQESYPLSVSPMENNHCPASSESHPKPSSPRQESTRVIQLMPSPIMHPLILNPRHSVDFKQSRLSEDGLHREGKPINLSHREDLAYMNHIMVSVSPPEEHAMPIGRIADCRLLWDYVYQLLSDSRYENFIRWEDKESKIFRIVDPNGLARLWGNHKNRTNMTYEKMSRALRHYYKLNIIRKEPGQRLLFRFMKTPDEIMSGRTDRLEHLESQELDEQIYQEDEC
sequence,measurement,setting,value
CCTGGT,binding signal,FEV,"1.25 fold enrichment (6-mer frequency, TF over GST control)"
same,binding signal,ETV5,"1.42 fold enrichment (6-mer frequency, TF over GST control)"
same,binding signal,HSF1,"1.08 fold enrichment (6-mer frequency, TF over GST control)"
same,binding signal,SPIC,"1.34 fold enrichment (6-mer frequency, TF over GST control)"
same,binding signal,ELF4,"1.35 fold enrichment (6-mer frequency, TF over GST control)"
same,binding signal,ELK4,"1.2 fold enrichment (6-mer frequency, TF over GST control)"
same,binding signal,ETV2,"1.56 fold enrichment (6-mer frequency, TF over GST control)"
same,binding signal,ELF3,"1.13 fold enrichment (6-mer frequency, TF over GST control)"
same,binding signal,CRX,"1.1 fold enrichment (6-mer frequency, TF over GST control)"
same,binding signal,ETV1,"1.54 fold enrichment (6-mer frequency, TF over GST control)"
same,binding signal,ERF,"1.37 fold enrichment (6-mer frequency, TF over GST control)"
same,binding signal,ETV3L,"1.53 fold enrichment (6-mer frequency, TF over GST control)"
same,binding signal,ETS2,"1.43 fold enrichment (6-mer frequency, TF over GST control)"
same,binding signal,SPDEF,"1.69 fold enrichment (6-mer frequency, TF over GST control)"
same,binding signal,ETV7,"1.31 fold enrichment (6-mer frequency, TF over GST control)"
same,binding signal,ELF5,"1.58 fold enrichment (6-mer frequency, TF over GST control)"
same,binding signal,ETV3,"1.49 fold enrichment (6-mer frequency, TF over GST control)"
same,binding signal,ETV6,"1.4 fold enrichment (6-mer frequency, TF over GST control)"
